In PubChem BioAssay (NCATS) one finds Potency data, which are given here for 40 compounds.

Results filed as inconclusive are left out. Entries that show only a call come without a potency. The source made the active and inactive calls. The call rests on the fitted dose curve; in most records, active means well fitted cell-killing curve with a large enough effect; inconclusive means small, poorly fitted or top-dose-only effect; inactive means flat fitted curve, though single readings scatter.
Potency means the concentration at half of the fitted maximal effect.

This experiment is described as follows: qHTS of pediatric cancer cell lines to identify multiple opportunities for drug repurposing: Primary screen for Rh18 cells (AID 1347102). Further: nearly all actives have a fitted effect of over 65% in size. Conditions: Rh18 rhabdomyosarcoma viability, CellTiter-Glo luminescence, 48 h; series mostly up to 46 µM. The text has this: Drug repurposing or repositioning has been offered as a strategy for drug development in oncology programs. This approach has special potential for childhood cancers and other rare or orphan diseases, where the expected return on new drug development has been a disincentive to pharmaceuticals.
In this project we exploit the poly-pharmacology of drugs to discover new indications via phenotypic screening of a panel of 19 well-characterized cell lines derived from solid tumors seen in children and adolescents. The goal is to identify approved drugs with previously unrecognized anticancer properties that has the potential to reveal new mechanisms and biological processes involved in carcinogenesis or drug resistance. We employed a titration-based paradigm (quantitative high-throughput screening or qHTS), where all compounds were tested at multiple concentrations for their effect on cell viability. Concentration-response curves (CRCs) were derived directly from the primary screen, and both potency and efficacy values were used to identify compounds with robust bioactivity profiles. We screened the NIH Chemical Genomics Center (NCGC) Pharmaceutical Collection (NPC) and Mechanism Interrogation Plate (MIPE) small molecule collections of approved and investigational compounds against these cell lines; and measured metabolically active cells after 48 hours of compound treatment as a proxy for cell viability.
Assay Submitter: Nathalia J. Martinez, National Center for Advancing Translational Sciences, National Institutes of Health, Rockville, MD, USA; email: natalia.martinez@nih.gov
[1] Shen, M et al. Quantitative high-throughput phenotypic screening of pediatric cancer cell lines identifies multiple opportunities for drug repurposing. Oncotarget 2017 Dec 19;9(4):4758-4772. PMID 29435139.
The cells were obtained from University of North Carolina (UNC), Pediatric Preclinical Testing Program (PPT), and Coriell Institute (CI).
qHTS cell viability assay:
Cells were assayed in growth media at a density of 500-1,000 cells/well. Five microliters of cells were dispensed into 1,536-well, white, solid-bottom, TC-treated plates (Greiner Bio One) using a multidrop dispenser and incubated at 37 degrees C, 5% CO2, under a humidified atmosphere for 5 hours. Twenty-three nanoliters of compounds and controls (neutral control DMSO or positive control bortezomib at final concentration of 2.3 µM) were subsequently transferred by Kalypsys pintool. For primary screens, the MIPE collection was tested at 11-point dilutions (final concentrations range from 0.78 nM to 46 µM) and the NPC collection at 8-point dilutions (final concentrations range from 0.59 nM to 46 µM). Compounds tested in follow-up screens were assayed at 11-point dilutions. Cells were incubated for 48 hours, followed by addition of 3 µL of CellTiter-Glo (Promega). After a 15 min incubation at room temperature, samples were analyzed for luminescence intensity using a ViewLux High-throughput CCD imager equipped with clear filters.
In general terms: Quantitative high-throughput screening tests each substance at several concentrations.
For the compound `Oc1ccccc1-c1ccccc1`, the Potency result is “inactive”.
With `CN(C)[C@@H]1C(=O)C(C(N)=O)=C(O)[C@@]2(O)C(=O)C3=C(O)c4c(O)cccc4[C@@](C)(O)[C@H]3C[C@@H]12` the entry was “inactive”.
The entry for `CCC1(C2=NCCN2)Cc2ccccc2O1` (stereo not given) is “inactive”.
As to `Cc1cccc(C)c1NC(=O)CN1CCCC1=O`, the Potency result was “inactive”.
As for `O=C1NCN(c2ccccc2)C12CCN(CC1COc3ccccc3O1)CC2` (stereo not given), the Potency entry is “inactive”.
On to `CCC(COC(=O)c1cc(OC)c(OC)c(OC)c1)(c1ccccc1)N(C)C` (stereo not given), for which the Potency result is “inactive”.
The figure for `COC[C@H]1OC(=O)c2coc3c2[C@@]1(C)C1=C(C3=O)C2CCC(=O)[C@@]2(C)C[C@H]1OC(C)=O` (stereo not given in full) is 20.9 µM (active); for `CCN(CC)CCN1C(=O)CN=C(c2ccccc2F)c2cc(Cl)ccc21` it is “inactive”; for `CC(C)=CCOc1c2occc2cc2ccc(=O)oc12` it is “inactive”.
With `C#CCN(C)[C@H](C)Cc1ccccc1` the entry was “inactive”; with `COc1ccccc1N1CCNCC1`, “inactive”.
The entry for `C=CCN1CC[C@]23c4c5ccc(O)c4O[C@H]2C(=O)CC[C@@]3(O)[C@H]1C5` is “inactive”; for `COc1ccc2c(c1OC)CN1CCc3cc4c(cc3C1C2)OCO4` (stereo not given) it is “inactive”; for `CCCN1CCC[C@@H]2Cc3nc(N)ncc3C[C@H]21` it is “inactive”.
Take `COC1(CS(=O)c2ccccc2)CCN(CCc2c[nH]c3ccc(F)cc23)CC1` (stereo not given): the Potency entry was “inactive”.
With `C[C@]12CC[C@H]3[C@@H](CCC4=CC(=O)CC[C@@H]43)[C@@H]1CC[C@@H]2OC(=O)CCc1ccccc1` the entry was “inactive”.
For `CN(C)CCN(C)CCc1ccc(Cl)c(Cl)c1`, the Potency entry is “inactive”.
With `CCCC(C)(COC(N)=O)COC(=O)NC(C)C` (stereo not given) the entry was “inactive”.
With `COc1ccc(C(CN(C)C)C2(O)CCCCC2)cc1` (stereo not given) the entry was “inactive”; with `Clc1ccc(COC(Cn2ccnc2)c2ccc(Cl)cc2Cl)cc1` (stereo not given), “inactive”.
With `CC[C@@H](CO)NC(=O)[C@@H]1C=C2c3cccc4c3c(cn4C)C[C@H]2N(C)C1` the entry was “inactive”.
Regarding `CC1NCCOC1c1ccccc1` (stereo not given), the Potency entry is “inactive”.
As to `CCC(=O)C(CC(C)N(C)C)(c1ccccc1)c1ccccc1` (stereo not given), the Potency result is “inactive”.
With `CCN(CC)CCOC(=O)C(O)(c1ccccc1)c1ccccc1` the entry was “inactive”.
The entry for `Cc1ccc(S(=O)(=O)N[C@@H](CCCCN)C(=O)CCl)cc1` is “inactive”; for `CC1=C2C[C@@H]3[C@@H](CC=C4C[C@@H](O)CC[C@@]43C)[C@@H]2CC[C@]12O[C@H]1C[C@H](C)CN[C@H]1[C@H]2C` it is “inactive”; for `C[C@]12C/C(=C/O)C(=O)C[C@@H]1CC[C@@H]1[C@@H]2CC[C@@]2(C)[C@H]1CC[C@]2(C)O` it is “inactive”.
`Cc1ccc2c(c1)C1CN(C)CCC1N2` (stereo not given): the Potency entry was “inactive”.
The entry for `Cc1cccc(C)c1NC1=NCCCS1` is “inactive”; for `COc1ccc(C(=O)c2c(C)n(CCN3CCOCC3)c3ccccc23)cc1` it is “inactive”; for `C[C@]12CCC(=O)C(O)=C1CC[C@@H]1[C@@H]2CC[C@]2(C)C(=O)CC[C@@H]12` it is “inactive”.
In the case of `O=C(NC(O)C(Cl)(Cl)Cl)NC(O)C(Cl)(Cl)Cl` (stereo not given), the Potency result was “inactive”.
Regarding `N[C@@H](Cc1ccc(Oc2cc(I)c(O)c(I)c2)c(I)c1)C(=O)O`, the Potency result is “inactive”.
With `Cn1cc(C2=C(c3cn(C4CCN(Cc5ccccn5)CC4)c4ccccc34)C(=O)NC2=O)c2ccccc21` the entry was “inactive”; with `C[C@@H]1[C@@H](CC(C[C@H]2O[C@@H]3O[C@]4(C)CC[C@@H]5[C@H](C)CC[C@@H]([C@H]2C)[C@@]35OO4)C[S+](=O)([O-])c2ccc(COC(=O)N(C)C)cc2)O[C@@H]2O[C@]3(C)CC[C@H]4[C@H](C)CC[C@@H]1[C@@]24OO3` (stereo not given in full), 1.66 µM (active).
With `OCCOc1ccccc1` the entry was “inactive”; with `Cc1cc(SCc2sc(-c3ccc(C(F)(F)F)c(F)c3)nc2C)ccc1OCC(=O)O`, “inactive”; with `CC(C)=CC1C(C(=O)OCc2cccc(Oc3ccccc3)c2)C1(C)C` (stereo not given), “inactive”.
The entry for `c1ccc(C2CC2)c(OCC2=NCCN2)c1` is “inactive”; for `c1ccc2c(c1)Nc1ccccc1S2` it is “inactive”.
